Screening data as filed in PubChem BioAssay.
In the library only some 9% were active in any assay of this set; here they are far more common.
Luc counter – blocks Kinase-Glo luciferase, a counter-screen artifact; AID 1379; Q27757; 0.28% of 200,000 active; Potency, µM (doses to about 38.3 µM), usual class: inhibitors; Kinase-Glo luciferase, ATP luminescence, 8 min; also: nearly all actives have a fitted effect of over 60% in size
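Compound is pinned into ATP-containing buffer (10 uM ATP, imidazole pH 7.2, 7 mM MgCl2). Kinase-Glo luciferase reagent is then added. Light output is recorded following an 8-min room-temperature incubation.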
IMPase Li inh – membrane-permeable IMPase blocker, potentiated with lithium; 0.35% of 210,000 active; Potency, µM (top dose mostly 59.4 µM), actives largely listed as inhibitors; CHO-M1 cells, IP1 TR-FRET (IP-One), carbachol + lithium;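 also: IP1 builds up when IMPase is blocked and the TR-FRET signal falls; nearly all actives have a fitted effect of over 50% in size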
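CHO-M1, 2000 cells/well, 16–30 h culture; cpd + low Li+, 30 min 37C; lysis with d2-IP1/Eu-anti-IP1 Ab, 10 min RT; TR-FRET 665/620 ratio and 620 channel; AC50 via Hill.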
HPGD inh – inhibitors of human 15-hydroxyprostaglandin dehydrogenase (HPGD). AID 894. 4.3% of 150,000 active. P15428. purified HPGD, NADH fluorescence kinetic, PGE2 substrate. Potency, µM, actives largely listed as inhibitors; active = well fitted inhibition curve with a large enough effect, not every such curve was filed as active; inconclusive = small, poorly fitted or top-dose-only effect, or another doubt; inactive = no such curve, though single readings can be large or run the other way
Target sequence (P15428 whole entry, looked up): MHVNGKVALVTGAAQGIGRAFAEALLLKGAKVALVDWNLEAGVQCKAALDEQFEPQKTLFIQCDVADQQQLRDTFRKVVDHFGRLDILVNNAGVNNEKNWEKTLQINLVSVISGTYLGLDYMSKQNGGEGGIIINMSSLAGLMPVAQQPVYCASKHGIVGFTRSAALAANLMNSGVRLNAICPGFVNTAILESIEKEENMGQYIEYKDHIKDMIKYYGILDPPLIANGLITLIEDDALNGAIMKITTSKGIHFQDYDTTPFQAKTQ
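20 nM HPGD preincubated 15 min at room temperature with compound in 50 mM Tris-HCl pH 8, 0.01% Tween 20. Started with 1 mM NAD+ and 30 uM prostaglandin E2; NADH fluorescence (360/450 nm) read 5 times over 30-s intervals, last minus first.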
LMNA splice mod – modulators of lamin A splicing; HeLa LMNA splicing GFP/RFP minigene ratio, 48 h; Potency, µM (doses to about 46.1 µM), actives largely listed as inhibitors; 0.01% of 200,000 active; active = well fitted inhibition curve with a large enough effect in the signal ratio, with a control signal flat, not every such curve was filed as active; inconclusive = small, poorly fitted or top-dose-only effect, or effect the other way, or a change in a side signal; the % refers to the signal ratio
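Read-out is the ratio of GFP to DsRed2 object intensity, acquired by 488 nm laser-scanning cytometry on HeLa lamin A-EGFP minigene reporter cells. Compound incubation 48 hrs at 37 °C in Opti-MEM with 2% FBS; DMSO 0.5% final.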
ALDH1A1 inh – inhibitors of human aldehyde dehydrogenase 1A1 | P00352 | Purified ALDH1A1, NADH fluorescence, propionaldehyde substrate | Potency, µM (doses to about 75.3 µM), actives largely listed as inhibitors | 7.3% of 220,000 active | AID 1030; active = well fitted inhibition curve with a large enough effect, not every such curve was filed as active; inconclusive = small, poorly fitted or top-dose-only effect, or another doubt; inactive = no such curve, though single readings can be large or run the other way
Each line names hits and unclear results; the compound was inactive in the other large screens. Unless noted, calls follow the shape of the dose curve; as a rule, active = well fitted curve in the direction sought with a large enough effect; inconclusive = small, poorly fitted or top-dose-only effect, or another doubt; inactive = no such curve, though single readings can be large; an effect the other way counts as inactive or inconclusive.

COc1ccc(CNC(=O)C2CCN(C(=O)N3CCOc4ccc(Cl)cc43)CC2)cc1	none (no result: Luc counter, IMPase Li inh, HPGD inh, ALDH1A1 inh)
CC(Cc1ccccn1)NC(=O)CCc1nnc(C2CCCCC2)o1 (stereo not drawn)	none (no result: HPGD inh, LMNA splice mod)
O=C(NCc1ccco1)C1CCCN(S(=O)(=O)c2cccc3cccnc23)C1 (stereo not drawn)	ALDH1A1 inh 25µM
COc1ccc(Cl)cc1NS(=O)(=O)c1ccc(OC)c(OC)c1	ALDH1A1 inh 13µM
COC(=O)NC(CC(C)=O)c1ccc2c(c1)OCO2 (stereo not drawn)	none (no result: Luc counter, IMPase Li inh, HPGD inh, LMNA splice mod)
CC/C(=N/NC(=O)c1ccc(Br)cc1)c1ccc(OCCN2CCOCC2)cc1	ALDH1A1 inh inconclusive
COc1cccc(NC(=O)C(OC(=O)c2ccc([N+](=O)[O-])o2)c2ccccc2)c1 (stereo not drawn)	ALDH1A1 inh 22µM
CCOC(=O)c1nnn(-c2nonc2N)c1CN(C)C1CCCCC1	ALDH1A1 inh 2µM
CCOC(=O)CSc1nc2ccccc2n1CC(=O)NC(C)(C)C	none
CCCCn1cc(S(=O)(=O)c2ccc(C)cc2)c(=O)c2cc(F)c(N3CCCCC3)cc21	none (no result: Luc counter, IMPase Li inh, HPGD inh, ALDH1A1 inh)
Cc1cccc(C(=O)Nc2scc(CC(C)C)c2C(=O)O)c1	HPGD inh 16µM, LMNA splice mod inconclusive, ALDH1A1 inh inconclusive
CCN(CC)c1ccc(/C=N/NC(=O)Cc2cccs2)cc1	HPGD inh inconclusive, ALDH1A1 inh inconclusive
COCCSc1ccccc1C(=O)NCc1ccco1	HPGD inh 8.9µM, ALDH1A1 inh 14µM
COCCNC(=O)CSCc1c(F)cccc1Cl	HPGD inh 22.4µM
O=C(CCl)NCCCCCCCCCNC(=O)CCl	ALDH1A1 inh 0.18µM
O=C(COC(=O)c1ccc([N+](=O)[O-])o1)Nc1cccc(S(=O)(=O)N2CCOCC2)c1	ALDH1A1 inh 1µM
O=C(CSC(=S)N1CCCCC1)Nc1ncc2c(n1)CC(c1ccco1)CC2=O (stereo not drawn)	ALDH1A1 inh 4µM (no result: Luc counter, IMPase Li inh, HPGD inh, LMNA splice mod)
O=C(COC(=O)Cc1ccccc1[N+](=O)[O-])NCC1CCCCC1	none (no result: HPGD inh, LMNA splice mod)
CCC(COC(=O)Nc1cccc(C)c1)NC(=O)OCC(C)C (stereo not drawn)	LMNA splice mod inconclusive
COc1nc(-c2ccccc2)ccc1-c1noc(-c2ccc(F)cc2)n1	IMPase Li inh 8.9µM, HPGD inh inconclusive, ALDH1A1 inh inconclusive
O=C(O)CSc1nnc(Cn2nnc3ccccc32)n1CCc1ccccc1	HPGD inh inconclusive
CC(C)(C)NC(=O)C1CCN(C(=O)c2ccc(-c3ccccc3)cc2)CC1	LMNA splice mod inconclusive
CCOC(=O)c1cnc(-c2ccc(C(F)(F)F)cn2)[nH]c1=O	none (no result: Luc counter, IMPase Li inh, HPGD inh)
COc1ccc(CCN2C(=O)/C(=C\c3ccco3)SC2=S)cc1OC	ALDH1A1 inh inconclusive (no result: HPGD inh, LMNA splice mod)
Cc1csc(SCC(=O)Nc2cccc(S(=O)(=O)N3CCCC3)c2)n1	ALDH1A1 inh 25µM
COc1ccc(/C=C(\NC(=O)c2ccccc2)C(=O)NCCC(=O)O)cc1	none (no result: HPGD inh)
O=C(N/N=C/c1cccc(OC(=O)N2CCOCC2)c1)c1cccs1	none
Cc1cccc(NC(=S)N/C(=N/S(=O)(=O)c2ccccc2)c2ccccc2)c1	HPGD inh inconclusive, ALDH1A1 inh 22µM
O=C(NC(=S)Nc1nc(-c2ccccc2)cs1)c1ccco1	LMNA splice mod inconclusive, ALDH1A1 inh 14.1µM (no result: HPGD inh)
CCOC(=O)c1cc(-c2csc(Nc3c(C)cc(C)cc3C)n2)on1	ALDH1A1 inh 14.1µM (no result: Luc counter, IMPase Li inh, HPGD inh, LMNA splice mod)
CC(C)NC(=O)CSCc1c(Cl)cccc1Cl	HPGD inh 14µM, ALDH1A1 inh inconclusive
CCOC(=O)c1c(CC(C)C)csc1NC(=O)C(C)C	none
CN(C)c1ncc2nc(CCc3ccccc3)c(=O)n(C[C@H]3CCCO3)c2n1	HPGD inh inconclusive, ALDH1A1 inh inconclusive (no result: LMNA splice mod)
COc1ccc(OC)c(NC=C2C(=O)OC(C)(C)OC2=O)c1	ALDH1A1 inh 0.18µM
COc1ccc(Cn2ccc3nc(C)c(C(=O)NCc4ccc(SC)cc4)cc3c2=O)cc1	none (no result: Luc counter, IMPase Li inh, HPGD inh, ALDH1A1 inh)
